# Bioassay records as filed in PubChem.
# uPA surface inh – qHTS for Inhibitors of Cell Surface uPA Generation. cell surface uPA generation assay, qHTS. Potency, µM (top dose mostly 38.3 µM), for the others: at the top dose activity change, negative = inhibition, most hits filed as inhibitors. 330,000 compounds, 0.31% hits; active means well fitted inhibition curve with a large enough effect; inconclusive means small, poorly fitted or top-dose-only effect; inactive means no such curve, though single readings can be large or run the other way; tested in mouse RAW 264.7 cells; further: on the % scale 0 is the no-effect control and ±100 the full control effect; nearly all actives have a fitted effect of over 55% in size
# a7 integrin act – qHTS for Activators of Integrin-Mediated Alleviation for Muscular Dystrophy; 350,000 compounds, 0.064% hits; alpha7betagal myoblasts, beta-gal FDG fluorescence, 48 h; Potency, µM (titrated, usually from 38.3 µM), for the others: at the highest dose activation, most hits filed as activators;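 further: 100% = response of the positive control SU9516; nearly all actives have a fitted effect of over 60% in size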
#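 alpha7betagal+/- myoblasts (passage 13, 250/well) treated 48 h at 37C with compounds at 1:260 dilution of DMSO stock. Lysed, then beta-galactosidase activity read as FDG fluorescence (ex 480/em 540) after 30 min, with pre-read for autofluorescence.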
# VP16 counter – VP16 counterscreen qHTS for inhibitors of ROR gamma transcriptional activity; Potency, µM (highest dose often 53.6 µM), for inactives: at the highest dose activity, negative = inhibition, hits mostly inhibitors; 310,000 compounds, 3.5% hits; Drosophila S2 Gal4-VP16 UAS-luciferase, luminescence, 20 h;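 further: Gal4-VP16 expression switched on by copper sulfate through the metallothionein promoter; on the % scale 0 is the no-effect control and ±100 the full control effect; nearly all actives have a fitted effect of over 50% in size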
# RORgamma inh – qHTS for inhibitors of ROR gamma transcriptional activity; Nuclear receptor ROR-gamma (Mus musculus), P51450; Potency, µM (doses to about 53.6 µM), for the others: at the top dose activity change, negative = inhibition, hits mostly inhibitors; 310,000 compounds, 5.4% hits; Drosophila S2 Gal4-RORgamma UAS-luciferase reporter, 20 h; further: on the % scale 0 is the no-effect control and ±100 the full control effect; nearly all actives have a fitted effect of over 60% in size
# Target sequence (P51450 whole entry, looked up, the tested form may be a part): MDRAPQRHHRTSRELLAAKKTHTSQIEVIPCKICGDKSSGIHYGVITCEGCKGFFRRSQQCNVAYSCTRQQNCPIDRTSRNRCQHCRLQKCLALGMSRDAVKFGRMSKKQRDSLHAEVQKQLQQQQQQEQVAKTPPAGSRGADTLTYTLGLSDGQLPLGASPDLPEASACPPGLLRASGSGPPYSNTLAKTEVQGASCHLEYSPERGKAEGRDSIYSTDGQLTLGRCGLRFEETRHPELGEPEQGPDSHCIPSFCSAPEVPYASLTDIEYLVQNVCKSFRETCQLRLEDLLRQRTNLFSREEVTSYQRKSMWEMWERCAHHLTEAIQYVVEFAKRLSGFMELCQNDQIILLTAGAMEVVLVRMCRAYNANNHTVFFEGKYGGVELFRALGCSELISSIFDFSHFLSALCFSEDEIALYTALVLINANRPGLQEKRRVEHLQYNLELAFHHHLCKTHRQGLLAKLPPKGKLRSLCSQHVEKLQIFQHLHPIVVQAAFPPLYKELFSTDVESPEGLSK
#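 Read-out: Photinus luciferase luminescence; inhibitors lower reporter signal. Insect Schneider cells with Gal4-ROR gamma fusion under metallothionein promoter, UAS reporter; 700 uM final copper sulfate induction, 20 hr, ambient temperature.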
# Mito fusion yeast – qHTS Assay for Small Molecule Inhibitors of Mitochondrial Division or Activators of Mitochondrial Fusion; Potency, µM (highest dose often 46.1 µM), for inactives: at the highest dose growth rescue (activation), actives largely listed as activators; S. cerevisiae fusion-defective mutant growth rescue, CellTiterGlo 48 h; 320,000 compounds, 0.23% hits; further: % of control where 0% means no effect; nearly all actives have a fitted effect of over 45% in size
#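 Yeast fusion mutant, YPEG (non-fermentable carbon), compound, 48 h at 37C non-permissive; CellTiterGlo added, 10 min RT, luminescence read. Rescued growth = division inhibition.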
# Chronic BCR inh – qHTS Assay to Find Inhibitors of Chronic Active B-Cell Receptor Signaling; ABC-DLBCL IkBa-CBG/CBR reporter, luminescence ratio, 4 h; Potency, µM (doses to about 46.1 µM), without a hit: at the top dose activity change, negative = inhibition, most hits filed as inhibitors; 340,000 compounds, 0.05% hits; AID 493014, 2011; active means well fitted inhibition curve with a large enough effect in the signal ratio, with a control signal flat, not every such curve was filed as active; inconclusive means small, poorly fitted or top-dose-only effect, or effect the other way, or a change in a side signal; the % refers to the signal ratio;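 further: plate controls were basal doxycycline-induced cells for no effect and cells given 10 µM MG132 for full effect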
#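 TMD8 ABC-DLBCL cells carrying doxycycline-inducible green luciferase fused to IkappaBalpha plus unfused red luciferase were exposed to compounds (up to 46 uM) for 4 hrs at 37C. Activity came from the overlap-corrected green/red luminescence ratio.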
# An asterisk follows results filed as active; u = inconclusive; x = not tested or not shown; [ ] = another dose, or the depositor's remark. The list is not random: actives were taken first. Their share in the collection is about 5.5%. Unless noted, the call rests on the fitted dose curve; in most records, active means well fitted curve in the direction sought with a large enough effect; inconclusive means small, poorly fitted or top-dose-only effect, or another doubt; inactive means no such curve, though single readings can be large; an effect the other way counts as inactive or inconclusive. Potency means the concentration at half of the fitted maximal effect.
SMILES,uPA surface inh,a7 integrin act,VP16 counter,RORgamma inh,Mito fusion yeast,Chronic BCR inh
COc1ccc(Nc2nc(-c3ccccc3)c3ccccc3n2)cc1,1%,22%,-20%,-17%,25µM*,u
Cn1c(=O)c(CCc2ccccc2)nc2cnc(N3CCNCC3)nc21,x,x,7%,-10%,x,x
CC12C=C(/C=C/c3ccc(Br)cc3)C(C)(C1)[C@H](c1ccc(Br)cc1)CC2=O (stereo partly specified),x,x,2%,1%,x,x
O=C(CSc1cccc[n+]1[O-])c1cc(Cl)ccc1Cl,0%,-16%,u,11µM*,-9%,u
Oc1ccc(/C=N/n2c(COc3ccccc3)n[nH]c2=S)c(O)c1,9%,39%,-2%,-33%,-2%,-1%
COCCOC(=O)c1c(C)nc(SCC(=O)Nc2ccc(OC)cc2)c(C#N)c1-c1ccco1,1%,2%,-6%,-3%,0%,3%
CCc1ccc(NC(=O)c2ccc(F)c(S(=O)(=O)N(C)C3CCCCC3)c2)cc1,x,x,x,x,x,12%
COc1cc(OC)cc(C(=O)NC(=S)Nc2ccc3c4c(cccc24)CC3)c1,-2%,5%,5.6µM*,u,-3%,1%
CNC(=S)N/N=C(\C)c1ccc(N2CCOCC2)cc1,-18%,-51%,u,7.9µM*,-2%,u
Cc1cc(OCC(=O)Nc2ccncc2)c(C)cc1Br,x,4%[7.66 µM],13µM*,u,19%,u
CCCCNC(=O)NS(=O)(=O)c1ccc(C(=O)O)cc1,x,x,5%,-13%,x,x
Cc1ccc(NC(=O)NCc2ccc3c(c2)OCO3)cc1C,1%,16%,4%,-24%,-3%,u
Cc1sc2nc(C(C)C)nc(SCC(=O)NCc3ccco3)c2c1C,9%,-35%,u,5µM*,-15%,-22%
COc1ccc2cc(C(=O)C3CCCN(C(=O)c4cc5nc(C)cc(C)n5n4)C3)ccc2c1 (stereo unspecified),-2%,-61%,16%,10%,-2%,-14%
CC(=O)OCC1OC(C#Cc2ccc(C(C)(C)C)cc2)C=CC1OC(C)=O (stereo unspecified),x,x,-14%[10 µM],-8%[10 µM],x,x
COc1ccc(NC(=O)c2ccc3c(c2)OCO3)cc1,u,u,u,u,-1%,u
O=C(NO)c1ccccc1,x,x,2%,-11%,x,x
C=CCN(c1ccccc1Cl)S(=O)(=O)c1cc(C(=O)N2CCCC2)ccc1Cl,u,-41%,0%,1%,0%,u
CCCOc1ccc(Oc2ccc(S(=O)(=O)N3CCN(C)CC3)cn2)cc1,-2%,25%,x,x,-5%,-1%
CC(C)CCNC(=O)CN1C(=O)CSc2ccc(S(=O)(=O)N3CCC(C)CC3)cc21,x,x,x,x,x,-2%
Oc1ccc(N=C/C=C/c2cccc(Br)c2)cc1-c1nc2ccccc2s1,-7%,-33%,7.9µM*,u,-4%,u
COc1ccc(NC(=O)c2cccnc2)c([N+](=O)[O-])c1,-15%,2%,-1%,-40%,-5%,-13%
COc1ccc(-c2nnc(SCC(=O)Nc3ccc(Cl)cc3)n2C)cc1,0%,-22%,-9%,-24%,-2%,0%
CC(=O)Nc1ccn(C2CC3OCC(NC(=O)C(NC(=O)OC(C)(C)C)C(C)OCc4ccccc4)C3O2)c(=O)n1 (stereo unspecified),x,x,-5%,-19%,x,x
CCCC(=O)NC(=S)N1CCN(c2ccc([N+](=O)[O-])cc2)CC1,4%,-3%,u,3.2µM*,-5%,1%
SMILES,uPA surface inh,a7 integrin act,VP16 counter,RORgamma inh,Mito fusion yeast,Chronic BCR inh
S=c1[nH]nc(-c2ccco2)n1C1CCCCC1,3%,37%,u,10µM*,-1%,1%
COc1ccc(C(=O)Nn2c(SCC(=O)NCC3CCCO3)nc3ccccc3c2=O)cc1 (stereo unspecified),-16%,1%,u,7.1µM*,-12%,u
Fc1ccc(/C=N/NC(=S)Nc2cccnc2)cc1,-8%,-47%,0.35µM*,4.5µM*,4%,u
COc1ccccc1/C=C1\SC(=O)N(CCC(=O)NCCCn2ccnc2)C1=O,-4%,0%,0%,-42%,-2%,u
CCOc1ccccc1NC(=S)NCCc1ccc(F)cc1,-16%,10%,10µM*,1.6µM*,-4%,-2%
O=C(CSc1nc2ccccc2c(=O)n1-c1ccccc1)NCc1ccc2c(c1)OCO2,-1%,-6%,-10%,36%,6%,9%
Cc1nn(Cc2ccc(Cl)cc2)c(C)c1NC(=O)C(c1ccccc1)c1ccccc1,9%,16%,-1%,11µM*,13%,u
Cc1ccc(S(=O)(=O)C2(C(=O)Nc3nccs3)CC2)cc1,13%,-11%,u,u,7%,8%
OC(COc1ccc(CN2CCCCO2)cc1)CN1CCCCC1 (stereo unspecified),-2%,18%,-3%,27%,-1%,7%
NC(=O)c1nsnc1-c1ccccc1O,-3%,-19%,11%,22µM*,u,u
NC(N)=N/N=C/c1cccc([N+](=O)[O-])c1O,1%,2%,-10%,-8%,6%,5%
C=CCNC(=S)Nc1ccc(Cl)cc1F,-23%,-12%,-10%,14µM*,-1%,2%
C/C(=N\NC(=O)c1cc(C)oc1C)c1ccc2ccccc2c1,-3%,8.9µM*,-29%,2.2µM*,7%,u
O=C(N/N=C/c1ccc[nH]1)c1ccccc1O,-4%,-33%,5.6µM*,1.3µM*,-1%,u
Cc1ccc(-n2c(-c3c(-c4ccccc4)noc3C)n[nH]c2=S)cc1,x,15%,10µM*,4.5µM*,0%,u
COc1ccccc1NC(=S)NC(=O)C(C)(C)C,8%,11%,-3%,23%,-3%,3%
CCOC(=O)C1CCN(C(=O)COC(=O)C2CCN(S(=O)(=O)c3ccc(C)c(C)c3)CC2)CC1,-1%,19%,x,x,-4%,-1%
Cc1cc2nc(-c3ccccn3)c(-c3ccccn3)nc2cc1C,x,x,-24%,u,-20%,u
